In assay [1] the target is Nuclear receptor coactivator 3 (Homo sapiens) (UniProt Q9Y6Q9). Put plainly: NCOA3 GAL4-fusion reporter inhibition – cell-based, luminescence, quadruplicate, confirmation (AID 588792;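 active = mean inhibition over 43.08%, the solvent-only control mean plus 3 SD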;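 note: 0% = DMSO treated cells and 100% = gossypol at 36 µM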). To be noted: HEK293 GAL4-SRC3 luciferase reporter, at 3.6 µM, active compounds read high.
Assay [2] deals with transactivating tegument protein VP16 (Human herpesvirus 1), Gal4-VP16 luciferase reporter. Put plainly: repression of VP16-driven luciferase reporter – cell-based, luminescence, high throughput, counter-screen for SRC3 inhibitor project (AID 588794; in the data active = inhibition above about 30%). To be noted: mammalian cells, at 3.6 µM, active compounds read high.
In assay [3] the target is Nuclear receptor coactivator 1 (Homo sapiens) (UniProt Q15788). Put plainly: NCOA1 GAL4-fusion reporter inhibition – cell-based, luminescence, quadruplicate, confirmation (AID 588820;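 active = mean inhibition above 46.68%, the untreated control wells mean plus 3 SD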;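 note: 0% = DMSO wells and 100% = gossypol 36 µM treated wells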). To be noted: HEK293 GAL4-SRC1 luciferase reporter, at 3.6 µM, active compounds read high. On the technique in general: In a reporter assay the amount or activity of a reporter protein is the signal.
Nuclear receptor coactivator 1 (Homo sapiens), sequence (Q15788 whole entry, looked up, the tested form may be a part): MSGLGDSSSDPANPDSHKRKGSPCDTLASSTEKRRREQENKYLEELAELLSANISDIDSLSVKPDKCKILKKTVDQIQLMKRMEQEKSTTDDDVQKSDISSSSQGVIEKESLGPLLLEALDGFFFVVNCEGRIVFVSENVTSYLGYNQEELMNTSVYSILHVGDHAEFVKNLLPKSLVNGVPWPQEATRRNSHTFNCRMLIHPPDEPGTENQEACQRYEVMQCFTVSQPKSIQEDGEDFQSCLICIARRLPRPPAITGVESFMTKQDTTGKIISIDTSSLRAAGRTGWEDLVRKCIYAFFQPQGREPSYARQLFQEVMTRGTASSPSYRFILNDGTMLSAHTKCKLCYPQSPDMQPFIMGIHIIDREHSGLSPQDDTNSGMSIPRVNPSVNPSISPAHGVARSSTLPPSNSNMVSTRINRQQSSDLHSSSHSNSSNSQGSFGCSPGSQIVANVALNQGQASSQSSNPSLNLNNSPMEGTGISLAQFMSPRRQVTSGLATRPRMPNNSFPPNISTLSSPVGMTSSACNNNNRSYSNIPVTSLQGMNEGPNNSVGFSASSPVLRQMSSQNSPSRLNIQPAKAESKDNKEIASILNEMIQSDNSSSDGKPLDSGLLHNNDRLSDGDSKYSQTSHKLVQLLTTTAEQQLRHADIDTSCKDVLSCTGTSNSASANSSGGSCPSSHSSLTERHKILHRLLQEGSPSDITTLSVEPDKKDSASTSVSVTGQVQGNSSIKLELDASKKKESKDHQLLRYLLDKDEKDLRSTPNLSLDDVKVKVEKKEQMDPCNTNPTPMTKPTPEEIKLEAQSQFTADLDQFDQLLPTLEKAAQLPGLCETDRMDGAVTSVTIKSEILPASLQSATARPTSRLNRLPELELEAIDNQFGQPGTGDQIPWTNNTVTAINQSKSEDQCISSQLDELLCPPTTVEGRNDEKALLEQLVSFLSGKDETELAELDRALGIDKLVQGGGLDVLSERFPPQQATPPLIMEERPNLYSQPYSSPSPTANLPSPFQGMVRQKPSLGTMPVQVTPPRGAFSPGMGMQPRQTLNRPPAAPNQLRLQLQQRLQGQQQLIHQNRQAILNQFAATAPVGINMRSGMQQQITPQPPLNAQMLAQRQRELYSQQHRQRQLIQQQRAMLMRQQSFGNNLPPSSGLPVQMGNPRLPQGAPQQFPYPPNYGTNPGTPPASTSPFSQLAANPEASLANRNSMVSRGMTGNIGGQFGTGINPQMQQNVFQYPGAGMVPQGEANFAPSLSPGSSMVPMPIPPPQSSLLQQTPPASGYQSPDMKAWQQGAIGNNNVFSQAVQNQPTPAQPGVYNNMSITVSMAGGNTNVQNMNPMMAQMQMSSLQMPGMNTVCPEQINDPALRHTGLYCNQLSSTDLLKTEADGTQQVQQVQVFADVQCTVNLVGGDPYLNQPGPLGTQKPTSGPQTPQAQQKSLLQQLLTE

Assay [4] is described as follows: repression of VP16-driven luciferase reporter – cell-based, luminescence, high throughput, counter-screen for SRC1 inhibitor project (AID 588824). To be noted: cell-based VP16 transactivation luciferase luminescence; at 3.6 µM; active compounds read high.

Values without a mark were called inactive. Active and inactive are the calls of the source. Cut-off read from the data, not from the text of the source, unless noted: active = inhibition above about 25%; inactive = the rest.

Nuclear receptor coactivator 3 (Homo sapiens), sequence (Q9Y6Q9 whole entry, looked up, the tested form may be a part): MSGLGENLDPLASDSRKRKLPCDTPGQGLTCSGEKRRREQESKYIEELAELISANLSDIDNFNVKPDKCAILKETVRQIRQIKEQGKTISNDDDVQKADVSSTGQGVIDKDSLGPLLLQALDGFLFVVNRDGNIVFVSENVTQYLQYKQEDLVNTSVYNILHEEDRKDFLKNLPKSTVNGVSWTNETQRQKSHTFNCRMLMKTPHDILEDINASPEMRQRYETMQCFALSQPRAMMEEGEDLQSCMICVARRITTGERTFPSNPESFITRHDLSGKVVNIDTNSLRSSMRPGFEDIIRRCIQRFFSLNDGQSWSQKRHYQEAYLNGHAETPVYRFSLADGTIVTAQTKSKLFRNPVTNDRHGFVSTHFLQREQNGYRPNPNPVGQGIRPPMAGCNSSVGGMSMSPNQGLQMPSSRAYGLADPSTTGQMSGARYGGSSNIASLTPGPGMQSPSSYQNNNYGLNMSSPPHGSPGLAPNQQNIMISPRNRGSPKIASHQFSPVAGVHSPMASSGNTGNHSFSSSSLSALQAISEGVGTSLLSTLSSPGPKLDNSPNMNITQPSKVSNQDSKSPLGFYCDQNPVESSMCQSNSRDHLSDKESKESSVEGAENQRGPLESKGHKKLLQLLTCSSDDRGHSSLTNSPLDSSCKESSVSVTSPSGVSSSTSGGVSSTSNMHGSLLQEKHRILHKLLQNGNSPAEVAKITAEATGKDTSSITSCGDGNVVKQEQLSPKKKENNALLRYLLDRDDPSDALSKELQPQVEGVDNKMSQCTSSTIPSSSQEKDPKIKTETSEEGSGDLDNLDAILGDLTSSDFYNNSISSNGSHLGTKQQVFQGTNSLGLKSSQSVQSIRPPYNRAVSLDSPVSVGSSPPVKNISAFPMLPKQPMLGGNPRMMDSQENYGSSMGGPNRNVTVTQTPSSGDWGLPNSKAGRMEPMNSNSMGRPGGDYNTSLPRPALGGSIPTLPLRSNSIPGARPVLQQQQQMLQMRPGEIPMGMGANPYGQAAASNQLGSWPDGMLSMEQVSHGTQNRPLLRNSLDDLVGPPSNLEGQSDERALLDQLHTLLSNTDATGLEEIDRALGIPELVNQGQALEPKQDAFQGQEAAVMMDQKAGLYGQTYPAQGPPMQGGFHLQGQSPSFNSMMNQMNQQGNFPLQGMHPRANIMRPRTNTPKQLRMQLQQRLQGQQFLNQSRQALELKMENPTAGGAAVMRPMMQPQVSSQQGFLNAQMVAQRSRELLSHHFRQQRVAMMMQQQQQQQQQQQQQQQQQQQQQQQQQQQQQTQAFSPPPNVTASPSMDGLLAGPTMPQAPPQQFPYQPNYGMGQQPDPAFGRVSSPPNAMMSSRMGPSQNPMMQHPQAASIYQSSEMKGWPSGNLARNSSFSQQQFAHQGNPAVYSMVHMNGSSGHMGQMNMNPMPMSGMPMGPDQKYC

As to `CCCCCCCCCCCCCCCCCCNc1ccn(C2OC(COP(=O)(O)OCC3OC(n4cc(F)c(=O)[nH]c4=O)CC3O)C(O)C2O)c(=O)n1` (configuration not stated), the inhibition in assay [1] was 52.3% (active); in assay [2], 38.7% (active); in assay [3], 51% (active); in assay [4] it was 31.2% (active).
With `Cc1nnsc1C(=O)N/N=C/c1ccc2ccccc2c1O`, the inhibition was 84.2% (active) in assay [1], 71.3% (active) in assay [2], 75% (active) in assay [3] and 69.8% (active) in assay [4].
On to `COc1cc(OC)c2nc(C)c3c(c2c1)N(c1ccc(O)cc1)CC3`, for which the inhibition is 5.19% in assay [1], 37.7% (active) in assay [2], 12.8% in assay [3] and 30.1% (active) in assay [4].
For `COc1ccc(-n2c(=S)[nH]c3cc(C(=O)Nc4ccc(F)cc4)ccc3c2=O)c(OC)c1`, in that order: 19.7%, 40.8% (active), 26.5% and 44.6% (active).
On to `CCOc1cc(C(N)=O)cc(Br)c1OC`, for which the inhibition in assay [1] is 29.6%; in assay [2] it was 20.8%; in assay [3], 29.3%; in assay [4], 14.2%.
`COc1cccc(-c2ccc3ncnc(NCc4ccc5c(c4)OCO5)c3c2)c1`: the inhibition was 37.3% in assay [1], 30.1% (active) in assay [2], 45.2% in assay [3] and 30% (active) in assay [4].
For `CCOC(=O)C(=Cc1ccccc1OC)C(=O)OCC`, in that order: 27.3%, 25.4%, 9.25% and 22.2%.
In the case of `CCc1ccc2[nH]c3nc(N/N=C/c4cccc(O)c4)nnc3c2c1`, the inhibition is 37.2% in assay [1], 64.4% (active) in assay [2], 22.6% in assay [3] and 59.5% (active) in assay [4].
Taken in the same sequence, the figures for `COc1cc(C(=O)N/N=C(\c2ccccc2)c2ccccn2)cc(OC)c1OC` were 32.9%, 23.2%, 28.5% and 21.9%.
For `COC(=O)c1cc2c(n1S(=O)(=O)c1ccc(C)cc1)C(=O)C(=O)c1[nH]cc(C(=O)OCc3ccccc3)c1-2`, in that order: 96.9% (active), 93.6% (active), 81.9% (active) and 93.2% (active).
As to `CCN(CC)c1ccc(/C=N/NC(=O)CNC(=O)C2COc3ccccc3O2)c(O)c1` (configuration not stated), the inhibition was 24.4% in assay [1], 17.7% in assay [2], 8.85% in assay [3] and 18.9% in assay [4].
For `Cc1sc2ncnc(N3CCC(C(=O)Nc4ccccc4C(C)(C)C)CC3)c2c1C`, in that order: 35.8%, 27.6%, 41.9% and 29.7% (active).
Regarding `O=C(CCl)N1N=C(c2cccs2)CC1c1ccco1` (configuration not stated), the inhibition was 27.7% in assay [1], 6.29% in assay [2], 18.4% in assay [3] and 17.4% in assay [4].
On to `COc1cc(/C=C2\CC(C(C)(C)C)C/C(=C\c3cc(OC)c(OC)c(OC)c3)C2=O)cc(OC)c1OC` (configuration not stated), for which the inhibition in assay [1] is 58.4% (active); in assay [2] it was 19.3%; in assay [3], 19.8%; in assay [4], 18.4%.
For `Cc1ccc2nc(NNC(=O)c3ccc(S(=O)(=O)N4CCc5ccccc5C4)cc3)sc2c1`, the inhibition in assay [1] was 41.8%; in assay [2], 46.4% (active); in assay [3], 45%; in assay [4] it was 50% (active).
Taken in the same sequence, the figures for `O=C(N/N=C/c1cc(Cl)ccc1O)c1ccc(Br)cc1` were 55.7% (active), 40.1% (active), 23.3% and 38.4% (active).
Turning to `CC(C)(C)NC(=O)C(c1ccncc1)N(Cc1cccs1)C(=O)Cn1nnc(-c2ccc(F)cc2)n1` (configuration not stated), the inhibition was 59.4% (active) in assay [1], 35% (active) in assay [2], 43% in assay [3] and 29.1% (active) in assay [4].
As for `Cc1oc2c(Cl)c(Cl)c(O)c(CN(C)C)c2c1C(=O)c1ccc(Cl)cc1`, the inhibition in assay [1] is 44.1% (active); in assay [2] it was 26.1%; in assay [3], 44.2%; in assay [4], 33.1% (active).
In the case of `COc1ccc(-c2c[n+]3c(n2-c2ccccc2)CCCCC3)cc1`, the inhibition in assay [1] is 43.4% (active); in assay [2], 39.6% (active); in assay [3], 17.3%; in assay [4], 30.1% (active).
For the compound `O=C(Nc1nc(-c2ccc(S(=O)(=O)N3CCOCC3)cc2)cs1)c1ccccc1`, the inhibition in assay [1] is 0.95%; in assay [2], 19%; in assay [3], -17.1%; in assay [4] it was 12.6%.
For `COc1ccc(CN(C)C(=O)c2ccc(OCC(=O)Nc3cccc(C(F)(F)F)c3)c(OC)c2)cc1`, in that order: 4.69%, 24.7%, 2.4% and 20.5%.
For `CC(C)(C)n1ncc2c(=O)n(CC(=O)OCc3ccccc3)cnc21`, in that order: 31.6%, 17%, -21.8% and -23.3%.
`CCCCC(=O)NC(c1ccc(C(C)C)cc1)c1ccc2cccnc2c1O` (configuration not stated): the inhibition in assay [1] is 62% (active); in assay [2] it was 61.1% (active); in assay [3], 58.2% (active); in assay [4], 66% (active).
In the case of `O=C(NCc1cccs1)c1nc2c(nnn2Cc2ccccc2Cl)c(=O)[nH]1`, the inhibition was 84.2% (active) in assay [1], 79.5% (active) in assay [2], 58.5% (active) in assay [3] and 74.7% (active) in assay [4].
For the compound `O=C(/C(=C/c1ccc(Cl)cc1)c1nc2ccccc2[nH]1)c1cccs1`, the inhibition in assay [1] is 79.1% (active); in assay [2] it was 61.9% (active); in assay [3], 22.4%; in assay [4], 49.5% (active).
For `Cc1cccc[n+]1CC(=O)/C=C1\N(C)c2ccccc2C1(C)C`, the inhibition in assay [1] was 8.01%; in assay [2] it was 20.6%; in assay [3] it was -9.04%; in assay [4], 23.5%.
As to `O=C(N/N=C/c1ccccc1O)c1cccc(C(F)(F)F)c1`, the inhibition in assay [1] was 57.9% (active); in assay [2], 43.2% (active); in assay [3] it was 65.9% (active); in assay [4] it was 48.8% (active).
Consider `Oc1ccc(C=NNc2ccccn2)c(O)c1`, for which the inhibition in assay [1] is 76% (active); in assay [2], -12.1%; in assay [3], 14.7%; in assay [4] it was -1.88%.
As to `CC(=O)c1ccc(Nc2ncnc3ccc(Br)cc23)cc1`, the inhibition in assay [1] was 49.5% (active); in assay [2] it was 39.7% (active); in assay [3], 56.4% (active); in assay [4] it was 37.8% (active).
As to `CC(C)n1c(-c2cccnc2)nc2cnccc21`, the inhibition in assay [1] is 29.8%; in assay [2] it was 26.9%; in assay [3] it was 38.1%; in assay [4], 18.9%.
For `Cc1cccc(C)c1-c1ccc(CN2C(CC(C)C)C(=O)N(Cc3cn(CC4CCCCC4)nn3)CCS2(=O)=O)cc1` (configuration not stated), the inhibition in assay [1] is 21.1%; in assay [2] it was 21.2%; in assay [3] it was 24.4%; in assay [4] it was 22.6%.
With `O=C(CNS(=O)(=O)Cc1ccccc1)NNc1ccccc1`, the inhibition in assay [1] is 3.12%; in assay [2], 12.1%; in assay [3], 12.8%; in assay [4], 16.3%.
`COc1ccc(C)cc1N=Nc1ccc(O)c2ncccc12`: the inhibition was 9.14% in assay [1], -10.3% in assay [2], -18.4% in assay [3] and 0.73% in assay [4].
As to `NC(=O)c1sc2nc3c(c(-c4ccco4)c2c1N)CCC3`, the inhibition in assay [1] is 53.9% (active); in assay [2], 8.75%; in assay [3], 52.9% (active); in assay [4] it was 33.1% (active).
For `C(=Cc1cnc2ccccc2n1)c1ccc2c(c1)OCO2`, in that order: 58.3% (active), 25.1%, -41.3% and 21.3%.
`COc1ccc(NS(=O)(=O)c2ccc(NC(=O)c3ccc(N(C)S(C)(=O)=O)cc3)cc2)c(OC)c1`: the inhibition is 12.3% in assay [1], 37% (active) in assay [2], -6.59% in assay [3] and 36.6% (active) in assay [4].
For `CC[n+]1ccccc1/C=C/c1ccc(N(C)C)cc1`, in that order: 15.6%, 47.5% (active), 15.4% and 40.1% (active).
For `Cc1ccc(C(=O)O/N=C(\N)c2ccccc2)c(Cl)c1`, in that order: -11.9%, -35.4%, -120% and -64.6%.
With `COC(=O)c1c(C)oc2ccc(N(C(=O)c3ccncc3)S(=O)(=O)c3ccc(C)cc3C)cc12`, the inhibition is 1.85% in assay [1], 36.2% (active) in assay [2], -7% in assay [3] and 27.3% (active) in assay [4].
`c1nc(NCc2ccc3c(c2)OCO3)c2cc(-c3ccoc3)ccc2n1`: the inhibition in assay [1] is 70.4% (active); in assay [2], 51.5% (active); in assay [3], 54.8% (active); in assay [4] it was 45.4% (active).
`CCOC(=O)N=Nc1c2ccccc2c2nc3no[nH]c3nc12`: the inhibition in assay [1] was 95.7% (active); in assay [2], 93.1% (active); in assay [3], 88.3% (active); in assay [4], 92.4% (active).
For `O=c1[nH]cc(F)c(=O)[nH]1`, in that order: 14.7%, 31% (active), 8.56% and 22.3%.
For `CC(=O)Nc1ccc(SCC(=O)c2cc(C)n(-c3ccccc3)c2C)cc1`, the inhibition is 30.3% in assay [1], 19.6% in assay [2], -4.5% in assay [3] and -6.91% in assay [4].
As to `O=c1[nH]c(=S)ccn1C1OC(CO)C(O)C1O` (configuration not stated), the inhibition in assay [1] is 3.59%; in assay [2], -0.78%; in assay [3] it was -11.9%; in assay [4] it was -8.74%.
Take `COC(=O)c1cc(Cl)cc(Cl)c1OS(=O)(=O)N(C)C`: the inhibition in assay [1] was -11.6%; in assay [2] it was -46.8%; in assay [3] it was -212%; in assay [4] it was -59.6%.
As to `Cc1ccc2occ(/C=N/NC(=O)c3ccncc3)c(=O)c2c1`, the inhibition in assay [1] is 21.2%; in assay [2], 15.1%; in assay [3], 20.3%; in assay [4], 14.4%.
As to `CC(=O)N1CCN(c2ncnc3ccccc23)CC1`, the inhibition in assay [1] is 29.2%; in assay [2], 26.3%; in assay [3] it was 45.1%; in assay [4], 26.3% (active).
With `O=[N+]([O-])c1ccc(NC(c2ccccc2)c2ccc3cccnc3c2O)cc1` (configuration not stated), the inhibition in assay [1] is 65% (active); in assay [2] it was 58.8% (active); in assay [3], 65.4% (active); in assay [4] it was 71.2% (active).
Turning to `CC(=O)NS(=O)(=O)c1ccc(NC(=O)/C=C/c2cn(-c3ccccc3)nc2-c2ccccc2)cc1`, the inhibition in assay [1] was -12.7%; in assay [2], 0.43%; in assay [3], 1.36%; in assay [4], -3.92%.
For the compound `Cc1cc(=O)[nH]c(NN=Cc2cc(Br)ccc2O)n1`, the inhibition in assay [1] was 76.2% (active); in assay [2] it was 64% (active); in assay [3], 51.2% (active); in assay [4], 64.8% (active).
Turning to `COc1ccc(-c2cn[nH]c2C)cc1OC`, the inhibition was 21.1% in assay [1], 10.4% in assay [2], 12.1% in assay [3] and 10.7% in assay [4].
For `COC(CN(C(=O)CCl)C(C(=O)NC1CCCCC1)c1ccccc1C)OC` (configuration not stated), in that order: 53.3% (active), 24.2%, 26.2% and 25.1%.
For `C=CC[n+]1ccc(/C=C2\C=Cc3cc(C)ccc3N2CC)c2ccccc21`, in that order: 79.4% (active), 86% (active), 63.8% (active) and 86.7% (active).

What is called inhibition is the change of the read-out against control, counted positive when it falls.
